According to ChEMBL document CHEMBL1961873, “Compounds: GSK PKIS; Assays: Nanosyn kinase panel” (2012):

What was measured:
[1] = target: Serine/threonine-protein kinase pim-2 (Homo sapiens) (UniProt Q9P1W9); conditions: at 1 µM;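 note: each value is a mean of the inhibition measurements against the kinase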
[2] = target: Serine/threonine-protein kinase pim-3 (Homo sapiens) (UniProt Q86V86); conditions: at 0.1 µM
[3] = target: Serine/threonine-protein kinase pim-3 (Homo sapiens) (UniProt Q86V86); conditions: at 1 µM
[4] = target: T1, MAP kinase-activated protein kinase 5 (Homo sapiens) (UniProt Q8IW41); conditions: at 0.1 µM
T1 sequence (whole entry): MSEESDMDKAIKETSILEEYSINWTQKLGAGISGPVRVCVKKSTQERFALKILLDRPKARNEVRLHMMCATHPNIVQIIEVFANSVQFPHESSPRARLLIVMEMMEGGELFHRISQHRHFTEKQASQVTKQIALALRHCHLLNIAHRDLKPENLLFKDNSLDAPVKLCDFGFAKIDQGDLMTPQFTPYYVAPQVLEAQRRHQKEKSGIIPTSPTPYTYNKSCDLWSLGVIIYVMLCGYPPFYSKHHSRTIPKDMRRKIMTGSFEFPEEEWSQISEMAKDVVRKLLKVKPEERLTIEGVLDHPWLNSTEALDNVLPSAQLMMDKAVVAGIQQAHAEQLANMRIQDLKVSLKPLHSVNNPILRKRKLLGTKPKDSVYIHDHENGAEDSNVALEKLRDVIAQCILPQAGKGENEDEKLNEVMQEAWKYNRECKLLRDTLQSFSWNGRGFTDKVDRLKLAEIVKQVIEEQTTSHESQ

[5] = target: T1, MAP kinase-activated protein kinase 5 (Homo sapiens); conditions: at 1 µM
[6] = target: Serine/threonine-protein kinase SIK1 (Homo sapiens) (UniProt P57059); conditions: at 0.1 µM
Sequence of Serine/threonine-protein kinase SIK1 (Homo sapiens) (P57059 whole entry): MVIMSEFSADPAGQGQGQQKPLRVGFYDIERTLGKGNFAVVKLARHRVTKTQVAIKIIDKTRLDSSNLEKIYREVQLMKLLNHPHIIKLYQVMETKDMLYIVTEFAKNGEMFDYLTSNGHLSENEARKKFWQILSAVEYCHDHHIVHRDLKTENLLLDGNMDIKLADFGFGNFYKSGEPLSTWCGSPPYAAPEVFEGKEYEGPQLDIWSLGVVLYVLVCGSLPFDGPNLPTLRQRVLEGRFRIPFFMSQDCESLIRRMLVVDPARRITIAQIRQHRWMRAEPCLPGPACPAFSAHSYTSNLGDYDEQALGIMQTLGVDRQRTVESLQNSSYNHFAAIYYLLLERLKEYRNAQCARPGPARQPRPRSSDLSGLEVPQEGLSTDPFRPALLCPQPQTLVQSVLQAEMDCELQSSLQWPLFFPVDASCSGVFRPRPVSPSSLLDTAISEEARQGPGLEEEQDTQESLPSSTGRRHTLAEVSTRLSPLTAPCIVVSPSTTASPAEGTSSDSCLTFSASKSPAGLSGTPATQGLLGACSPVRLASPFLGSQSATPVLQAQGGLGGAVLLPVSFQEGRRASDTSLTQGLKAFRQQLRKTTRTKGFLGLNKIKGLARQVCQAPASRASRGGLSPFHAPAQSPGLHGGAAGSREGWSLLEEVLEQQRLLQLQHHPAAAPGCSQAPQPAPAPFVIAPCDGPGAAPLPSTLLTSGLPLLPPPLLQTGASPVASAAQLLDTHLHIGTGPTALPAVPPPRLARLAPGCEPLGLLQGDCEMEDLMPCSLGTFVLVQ

[7] = target: Serine/threonine-protein kinase SIK1 (Homo sapiens) (UniProt P57059); conditions: at 1 µM
[8] = target: Serine/threonine-protein kinase SIK2 (Homo sapiens) (UniProt Q9H0K1); conditions: at 0.1 µM
Sequence of Serine/threonine-protein kinase SIK2 (Homo sapiens) (Q9H0K1 whole entry, looked up): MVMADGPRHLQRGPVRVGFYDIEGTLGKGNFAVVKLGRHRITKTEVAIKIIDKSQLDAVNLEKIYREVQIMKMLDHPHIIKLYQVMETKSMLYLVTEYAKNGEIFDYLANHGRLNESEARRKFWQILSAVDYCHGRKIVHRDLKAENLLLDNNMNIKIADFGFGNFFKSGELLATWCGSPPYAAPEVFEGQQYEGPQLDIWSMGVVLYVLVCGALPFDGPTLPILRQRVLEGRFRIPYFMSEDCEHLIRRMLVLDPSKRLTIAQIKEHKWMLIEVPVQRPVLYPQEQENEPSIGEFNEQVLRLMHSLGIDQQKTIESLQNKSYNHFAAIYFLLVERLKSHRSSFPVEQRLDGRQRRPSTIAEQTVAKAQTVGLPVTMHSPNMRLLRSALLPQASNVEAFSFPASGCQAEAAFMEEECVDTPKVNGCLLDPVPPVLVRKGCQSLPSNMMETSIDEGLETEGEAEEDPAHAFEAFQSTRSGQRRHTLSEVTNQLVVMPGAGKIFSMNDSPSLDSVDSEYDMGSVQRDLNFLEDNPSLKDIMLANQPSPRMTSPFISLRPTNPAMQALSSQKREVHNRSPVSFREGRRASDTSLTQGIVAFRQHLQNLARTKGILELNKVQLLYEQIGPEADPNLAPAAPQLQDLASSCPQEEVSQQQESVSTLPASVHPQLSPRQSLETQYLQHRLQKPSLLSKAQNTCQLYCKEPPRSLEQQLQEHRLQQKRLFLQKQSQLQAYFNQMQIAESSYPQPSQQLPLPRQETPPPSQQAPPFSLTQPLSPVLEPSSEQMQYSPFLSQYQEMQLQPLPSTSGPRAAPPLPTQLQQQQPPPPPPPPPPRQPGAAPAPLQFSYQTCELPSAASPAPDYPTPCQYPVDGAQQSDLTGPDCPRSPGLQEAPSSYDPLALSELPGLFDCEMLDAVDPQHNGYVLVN

[9] = target: Serine/threonine-protein kinase SIK2 (Homo sapiens) (UniProt Q9H0K1); conditions: at 1 µM
[10] = target: T2, Serine/threonine-protein kinase TBK1 (Homo sapiens) (UniProt Q9UHD2); conditions: at 0.1 µM
T2 sequence (whole entry): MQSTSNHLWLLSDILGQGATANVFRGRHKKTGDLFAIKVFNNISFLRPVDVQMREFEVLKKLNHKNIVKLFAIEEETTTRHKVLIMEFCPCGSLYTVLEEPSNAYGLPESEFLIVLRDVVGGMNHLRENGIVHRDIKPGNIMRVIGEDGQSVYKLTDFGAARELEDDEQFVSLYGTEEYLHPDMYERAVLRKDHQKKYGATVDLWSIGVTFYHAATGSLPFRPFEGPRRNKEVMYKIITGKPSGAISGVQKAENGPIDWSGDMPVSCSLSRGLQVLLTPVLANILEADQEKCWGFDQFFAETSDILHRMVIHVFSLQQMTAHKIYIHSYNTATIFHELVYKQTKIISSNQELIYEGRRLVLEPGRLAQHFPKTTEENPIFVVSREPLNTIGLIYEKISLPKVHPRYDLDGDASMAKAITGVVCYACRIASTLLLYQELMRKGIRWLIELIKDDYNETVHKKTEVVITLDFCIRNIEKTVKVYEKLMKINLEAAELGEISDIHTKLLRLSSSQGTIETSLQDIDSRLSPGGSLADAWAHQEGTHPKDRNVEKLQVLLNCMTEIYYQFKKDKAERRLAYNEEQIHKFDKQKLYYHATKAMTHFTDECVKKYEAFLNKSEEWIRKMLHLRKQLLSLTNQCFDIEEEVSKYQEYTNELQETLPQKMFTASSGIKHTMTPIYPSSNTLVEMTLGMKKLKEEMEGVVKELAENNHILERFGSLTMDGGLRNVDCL

[11] = target: T2, Serine/threonine-protein kinase TBK1 (Homo sapiens); conditions: at 1 µM
[12] = target: T3, Testis-specific serine/threonine-protein kinase 1 (Homo sapiens) (UniProt Q9BXA7); conditions: at 0.1 µM
T3 sequence (whole entry): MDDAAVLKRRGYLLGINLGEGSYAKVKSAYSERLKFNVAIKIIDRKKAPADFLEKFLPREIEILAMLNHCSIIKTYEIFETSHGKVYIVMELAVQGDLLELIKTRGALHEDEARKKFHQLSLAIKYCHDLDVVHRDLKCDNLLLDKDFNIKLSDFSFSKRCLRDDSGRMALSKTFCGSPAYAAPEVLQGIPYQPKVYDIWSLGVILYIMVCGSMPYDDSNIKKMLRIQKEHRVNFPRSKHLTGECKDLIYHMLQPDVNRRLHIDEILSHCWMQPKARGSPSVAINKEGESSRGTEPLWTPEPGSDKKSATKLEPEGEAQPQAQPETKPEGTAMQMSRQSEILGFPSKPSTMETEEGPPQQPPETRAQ

[13] = target: T3, Testis-specific serine/threonine-protein kinase 1 (Homo sapiens); conditions: at 1 µM
[14] = target: T4, Testis-specific serine/threonine-protein kinase 2 (Homo sapiens) (UniProt Q96PF2); conditions: at 0.1 µM
T4 sequence (whole entry): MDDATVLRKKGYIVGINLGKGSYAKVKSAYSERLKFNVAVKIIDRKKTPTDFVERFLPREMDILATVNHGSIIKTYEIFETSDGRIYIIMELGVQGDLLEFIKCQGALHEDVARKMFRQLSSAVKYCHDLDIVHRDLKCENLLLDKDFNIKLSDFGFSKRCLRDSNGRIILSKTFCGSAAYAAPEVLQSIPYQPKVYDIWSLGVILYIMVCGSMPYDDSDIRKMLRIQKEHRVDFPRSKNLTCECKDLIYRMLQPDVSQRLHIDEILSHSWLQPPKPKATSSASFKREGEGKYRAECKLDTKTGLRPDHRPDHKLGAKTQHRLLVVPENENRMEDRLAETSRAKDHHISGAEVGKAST

[15] = target: T4, Testis-specific serine/threonine-protein kinase 2 (Homo sapiens); conditions: at 1 µM
[16] = target: Casein kinase I isoform alpha (Homo sapiens) (UniProt P48729); conditions: at 0.1 µM
Sequence of Casein kinase I isoform alpha (Homo sapiens) (P48729 2-337 limits assumed): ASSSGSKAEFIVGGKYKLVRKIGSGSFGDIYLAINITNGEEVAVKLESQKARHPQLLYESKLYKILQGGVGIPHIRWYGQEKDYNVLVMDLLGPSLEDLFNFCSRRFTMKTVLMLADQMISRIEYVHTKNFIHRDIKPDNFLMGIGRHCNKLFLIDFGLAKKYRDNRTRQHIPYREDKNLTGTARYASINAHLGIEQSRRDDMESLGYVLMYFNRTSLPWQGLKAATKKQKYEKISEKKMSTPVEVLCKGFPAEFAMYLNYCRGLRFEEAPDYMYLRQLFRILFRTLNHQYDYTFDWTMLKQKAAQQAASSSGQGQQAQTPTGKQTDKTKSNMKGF

[17] = target: Casein kinase I isoform alpha (Homo sapiens) (UniProt P48729); conditions: at 1 µM
[18] = target: Casein kinase I isoform gamma-1 (Homo sapiens) (UniProt Q9HCP0); conditions: at 0.1 µM
Sequence of Casein kinase I isoform gamma-1 (Homo sapiens) (Q9HCP0 whole entry, looked up, canonical isoform): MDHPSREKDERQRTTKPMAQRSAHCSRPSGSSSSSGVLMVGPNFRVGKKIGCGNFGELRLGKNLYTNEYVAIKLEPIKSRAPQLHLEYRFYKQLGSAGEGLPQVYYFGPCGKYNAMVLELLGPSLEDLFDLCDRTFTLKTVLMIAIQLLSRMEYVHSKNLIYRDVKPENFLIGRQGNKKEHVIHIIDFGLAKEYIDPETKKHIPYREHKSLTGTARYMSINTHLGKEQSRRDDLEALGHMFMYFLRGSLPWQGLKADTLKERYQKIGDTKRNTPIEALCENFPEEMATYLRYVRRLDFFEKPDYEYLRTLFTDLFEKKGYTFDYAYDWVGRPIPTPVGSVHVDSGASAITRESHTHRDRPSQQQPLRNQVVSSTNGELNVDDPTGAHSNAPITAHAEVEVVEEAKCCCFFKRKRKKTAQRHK

[19] = target: Casein kinase I isoform gamma-1 (Homo sapiens) (UniProt Q9HCP0); conditions: at 1 µM
[20] = target: Casein kinase I isoform gamma-2 (Homo sapiens) (UniProt P78368); conditions: at 0.1 µM;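 note: values are mean inhibition figures reported as part of the GSK PKIS dataset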
Sequence of Casein kinase I isoform gamma-2 (Homo sapiens) (P78368 whole entry, looked up, canonical isoform): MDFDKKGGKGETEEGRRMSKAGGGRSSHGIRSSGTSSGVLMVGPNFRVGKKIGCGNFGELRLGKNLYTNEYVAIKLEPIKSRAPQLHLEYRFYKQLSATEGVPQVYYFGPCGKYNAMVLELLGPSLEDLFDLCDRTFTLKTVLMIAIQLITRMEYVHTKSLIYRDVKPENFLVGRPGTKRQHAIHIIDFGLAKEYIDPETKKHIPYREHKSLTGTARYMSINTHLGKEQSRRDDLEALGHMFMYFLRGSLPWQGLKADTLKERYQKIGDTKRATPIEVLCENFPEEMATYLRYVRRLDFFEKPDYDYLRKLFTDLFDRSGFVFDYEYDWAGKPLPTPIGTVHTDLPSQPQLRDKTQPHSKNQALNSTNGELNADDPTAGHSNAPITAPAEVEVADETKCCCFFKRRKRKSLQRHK

Sequence of Serine/threonine-protein kinase pim-2 (Homo sapiens) (Q9P1W9 whole entry, looked up): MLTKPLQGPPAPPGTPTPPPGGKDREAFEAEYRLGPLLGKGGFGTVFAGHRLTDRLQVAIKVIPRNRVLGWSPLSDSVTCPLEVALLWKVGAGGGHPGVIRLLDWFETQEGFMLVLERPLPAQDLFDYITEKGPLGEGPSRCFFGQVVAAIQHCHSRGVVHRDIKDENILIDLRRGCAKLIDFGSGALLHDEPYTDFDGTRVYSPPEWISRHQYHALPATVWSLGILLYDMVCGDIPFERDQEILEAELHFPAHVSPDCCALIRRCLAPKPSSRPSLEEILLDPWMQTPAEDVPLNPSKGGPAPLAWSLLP

SMILES	inhibition [1]	inhibition [2]	inhibition [3]	inhibition [4]	inhibition [5]	inhibition [6]	inhibition [7]	inhibition [8]	inhibition [9]	inhibition [10]	inhibition [11]	inhibition [12]	inhibition [13]	inhibition [14]	inhibition [15]	inhibition [16]	inhibition [17]	inhibition [18]	inhibition [19]	inhibition [20]
COc1cccc(-n2ncc3c(N/N=C/c4ccc(C)cc4)ncnc32)c1	0.75%	2.2%	8.3%	1.88%	2.22%	7.95%	12.6%	8.99%	14.7%	2.64%	5.4%	5.91%	15.2%	2.36%	3.89%	3%	8.69%	6.44%	11.2%	6.88%
NC(=O)c1sc(-n2cnc3ccccc32)cc1OCc1ccccc1Br	0.78%	-1.03%	3.81%	1.15%	0.91%	4.47%	13.6%	3.55%	9.83%	0.38%	2.68%	3.19%	4.53%	0.6%	1.24%	2.22%	7.23%	3.55%	5.15%	3.34%
CS(=O)(=O)Nc1cccc(-c2ccc3c(NC(=O)C4CC4)n[nH]c3c2)c1	1.38%	-0.62%	-2.53%	0.1%	-1.16%	-0.72%	5.25%	-2.65%	9.32%	-0.1%	3.56%	1.06%	0.45%	0.02%	-1.13%	1.72%	1.75%	0.64%	3.47%	-0.83%
Cc1ccc(O)cc1Nc1ccnc2ccc(S(C)(=O)=O)cc12	0.8%	0.69%	1.04%	2.48%	2.77%	47.2%	89.6%	15.8%	52.6%	2.4%	9.14%	3.95%	4.63%	2.41%	3.33%	11.9%	43.8%	4.05%	7.45%	4.13%
C[C@@H](Oc1cc(-n2cnc3ccc(OC[C@@H](O)CO)cc32)sc1C(N)=O)c1ccccc1Cl	1.97%	2.99%	22.2%	-0.57%	-0.59%	-2.64%	6.54%	4.2%	10.6%	0.21%	-0.29%	0.57%	1.14%	-0.99%	0.82%	2.6%	3.43%	-1.5%	2.39%	-1.3%
N#Cc1c(NC(=O)c2ccccc2F)sc2c1CCCC2	0.56%	0.44%	2.71%	-0.42%	-0.7%	0.64%	2.74%	-2.07%	-0.94%	-1.61%	-0.25%	0.47%	0.66%	0.05%	0.04%	-1.71%	-1.69%	-1.23%	-0.65%	-1.34%
Oc1cccc(-c2nc(-c3ccccc3)[nH]c2-c2ccncc2)c1	0.33%	-1.73%	1.72%	1.55%	1.19%	8.44%	11.6%	4.34%	10.2%	1.64%	2.77%	5.01%	2.8%	3.51%	2.57%	12.6%	23.9%	2.26%	3.29%	2.14%
